Assay [1] in a line: AP1 Signaling Pathway (AID 357; active = well fitted curve in either direction with a large enough effect, not every such curve was filed as active;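 note: ME-180 reporter cells stimulated with EGF at its EC50 level; % is set by controls: 0 for no effect and ±100 for the full control effect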). The following applies: ME-180 AP-1-bla reporter, EGF-induced, beta-lactamase ratio, 5 h; at 7.69 µM (top of the series) unless noted. The essentials:
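In this screen, ME-180 cells in Opti-MEM with 0.5% dialyzed FBS received EC50 EGF and compound titrations for 5 h. AP-1 reporter beta-lactamase was detected via CCF4 ratio, giving AC50 for positive and negative modulators.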

Assay [2] addresses Cytochrome P450 1A2 (Homo sapiens) (UniProt P05177). Put plainly: p450-cyp1a2 (AID 410; calls by dose curve; note: potency is the fitted concentration of half-maximal effect;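 for activity change, negative = inhibition: -100% = full effect of reference inhibitor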). A digest of the protocol:
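Luminescent demethylation readout: Luciferin-ME (100uM, equal to Km) turned over by 20nM CYP1A2 for 60 min at room temperature after NADPH regeneration addition, following 10 min compound preincubation. Normalization used 57 uM furafylline as full inhibition.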

A short description of assay [3]: NFAT Signaling Pathway (AID 444; active = well fitted curve in either direction with a large enough effect, not every such curve was filed as active;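 note: carbachol stimulus at about its EC50 of 1 µM final; % is set by controls: 0 for no effect and ±100 for the full control effect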). The settings on record: Jurkat NFAT-bla M1, carbachol, beta-lactamase ratio, 5 h; at 7.69 µM (top of the series) unless noted. The essentials:
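Read-out: CCF4 FRET ratio (460 nm/530 nm) after 1 h RT dye loading, used for %activity and AC50 from titration series. Cells: Jurkat NFAT-β-lactamase/M1 line, treated with compound plus 1 uM carbachol for 5 h, 37 °C.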

The nature of assay [4]: Stat Signaling Pathway (AID 446; active = well fitted curve in either direction with a large enough effect, not every such curve was filed as active;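 note: ME-180 cervical cancer cells given 40 pM IL-6 alongside compound; SIE-controlled beta-lactamase reporter measured as 460/530 nm FRET emission ratio; % is set by controls: 0 for no effect and ±100 for the full control effect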). The following applies: ME-180 (cervical carcinoma) SIE beta-lactamase reporter, IL-6 stimulated, 5 h; at 7.69 µM (top of the series) unless noted. The essentials:
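Emission at 460 and 530 nm (excitation 405 nm) reports SIE-controlled beta-lactamase in ME-180 cells. Cells received compound with 40 pM IL-6 for 5 hrs at 37 C; data scaled between 300 pM IL-6 and 125 nM JAK-inhibitor controls.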

Assay [5] concerns the target Glucocorticoid receptor (Homo sapiens) (UniProt P04150). In words: GR-GFP Redistribution (AID 450;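 active = compounds whose dose series gives a full or clear partial fitted curve of increased nuclear translocation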; note: potency is the fitted concentration of half-maximal effect). The following applies: U2OS GR-GFP nuclear translocation, laser cytometry, 2 h.
The target is the same in assay [6]. Put plainly: GR-EFC Redistribution (AID 451; calls by dose curve; note: potency is the fitted concentration of half-maximal effect). The following applies: CHO-K1 GR-EFC translocation, beta-gal luminescence, 2 h. The essentials: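 Translocation of GR-ED fusion to nuclear EA restores b-gal, read by luminescence after 1 h room-temperature detection. Engineered CHO-K1 biosensor cells, 1,000/well, exposed 2 h at 37 C to titrations up to 46 uM final.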

The target in assay [7] is Mitogen-activated protein kinase 10 (Mus musculus) (UniProt Q61831). In words: JNK3 AlphaScreen Assay (AID 530; active = well fitted curve in either direction with a large enough effect, not every such curve was filed as active;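 note: kinase came from lysate of stimulated human HepG2 cells; signal reports phosphorylation of biotinylated GST-cJun 1-79 at Ser73 with 10 µM ATP; % is set by controls: 0 for no effect and ±100 for the full control effect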). The essentials: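 qHTS titrations with 15 min compound pre-incubation before adding ATP (10 uM final). Read-out: AlphaScreen of Ser73-phosphorylated biotin-GST-cJun using HepG2 lysate JNK3 activated by IL-1β and TNFα.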
Assay [8] deals with 3',5'-cyclic-AMP phosphodiesterase 4B (Homo sapiens) (UniProt Q07343). Put plainly: qHTS Assay for Inhibitors of PDE-IV (AID 607; active = well fitted activation curve with a large enough effect in the main read-out, with a control signal flat, not every such curve was filed as active; note: % of control where 0% means no effect). The essentials:
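The readout is membrane depolarisation from a cAMP-sensing CNG channel, detected with a potential dye at ex 535/em 590. Cells were HEK293-derived (endogenous PDE-IV) at 1000 cells/well, titrated up to 22.9 uM final.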

In assay [9] the target is Guanine nucleotide-binding protein G(i) subunit alpha-1 (Homo sapiens) (UniProt P63096). In words: qHTS Assay for Inhibitors of RGS12 GoLoco Motif Activity (Green Fluorophore) (AID 879).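 Note: 0% = labeled peptide with Gαi1 and full inhibition = labeled peptide alone without protein; negative values mean loss of peptide binding seen as reduced polarization.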 A digest of the protocol:
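A drop in FITC polarization marked displacement of the FITC-tagged RGS12 GoLoco peptide (10 nM) from Gαi1 (50 nM). Compounds were incubated 10 min at room temperature in Tris pH 7.5 buffer containing 150 mM NaCl, 0.1 mM GDP and 0.05% NP40; unlabeled peptide titration served as control.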

Assay [10] in a line: qHTS Assay for Identification of Small Molecule Agonists for Thrombopoietin (TPO) Signaling Pathway (AID 917). Note: % is set by controls: 0 for no effect and ±100 for the full control effect. A digest of the protocol: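 Human TPO receptor–transfected Ba/F3 cells (murine, IL-3-dependent) in IL-3-deficient medium; compounds plus TPO at EC50, 26 pM final; 24 hrs, 37 C; GpIIb-luciferase luminescence after 10 min RT detection.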
Assay [11] has as its target Muscarinic acetylcholine receptor M1 (Rattus norvegicus) (UniProt P08482). In words: qHTS Assay for Antagonists of Acetylcholine Muscarinic M1 Receptor: Measurement of IP-One Response (AID 944). Note: nearly all actives have a fitted effect of over 75% in size. A digest of the protocol: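 IP1 accumulation measured via TR-FRET between d2-IP1 and Eu-cryptate anti-IP1 antibody after carbachol (200 nM, EC80) stimulation for 30 min; rat M1-transfected CHO cells received compound 10 min before agonist.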

Assay [12] has as its target Pyruvate kinase (Leishmania mexicana) (UniProt Q27686). In words: qHTS Validation Assay for Inhibitors of Leishmania Mexicana Pyruvate Kinase (AID 945).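 Note: 0% = DMSO only neutral control wells.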 A digest of the protocol:
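An endpoint luciferase assay: 0.2 nM LmPYK E451W turns over 0.5 mM PEP with 0.1 mM ADP for 1 h at room temperature, pH 7.2, before PKLight addition. Values are normalized to DMSO-only wells.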

The target of assay [13] is Pyruvate kinase PKM (Homo sapiens) (UniProt P14618). In words: qHTS Assay for Activators of Human Muscle Pyruvate Kinase (AID 954; active = well fitted curve in the direction sought with a large enough effect, not every such curve was filed as active;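 note: 0% = uninhibited enzyme and -100% = no enzyme or full thiadiazolimine inhibition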). A digest of the protocol:
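PKM2, human, >95% pure, 0.1 nM; PEP 0.5 mM (Km), ADP 0.1 mM; 50 mM imidazole pH 7.2, 50 mM KCl, 0.01% Tween 20, 0.05% BSA; 1 h RT; luciferase luminescence readout.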

Assay [14] concerns the target Alpha-galactosidase A (Homo sapiens) (UniProt P06280). In words: Counterscreen for Glucocerebrosidase Inhibitors: qHTS Assay for Human alpha-Galactosidase at pH 4.5 (AID 992). Note: 0% is about no effect. The essentials: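 Fluorogenic 4-MU alpha-D-galactoside (80 uM) hydrolysis, 2 nM enzyme, pH 4.5 citrate buffer + 0.005% Tween-20; 20 min RT; NaOH/glycine pH 10 stop; Ex365/Em440. Compounds titrated 0.7 nM–77 uM; Hill-equation AC50.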

Assay [15] has as its target alpha-glucosidase (Oryza sativa, rice) (UniProt Q653V4). In words: Counterscreen for Glucocerebrosidase Inhibitors: qHTS Assay for Rice alpha-Glucosidase at pH 5.0 (AID 997).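 Note: 0% = full activity with enzyme and -100% = basal without enzyme.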 The essentials:
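Endpoint fluorogenic assay at pH 5.0: compounds (0.7 nM to 77 uM) titrated against 4 nM rice enzyme and 400 uM 4-MU-alpha-glucoside for 20 min at room temperature; NaOH/glycine stop, read ex 365/em 440 nm, Hill-fitted AC50.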

Assay [16] concerns the target Alpha-galactosidase (Coffea arabica) (UniProt Q42656). In words: Counterscreen for Glucocerebrosidase Inhibitors: qHTS Assay for Coffee Bean alpha-Galactosidase at pH 5.9 (AID 998).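 Note: plate controls were uninhibited enzyme for no effect and no-enzyme basal signal for full effect.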 A digest of the protocol:
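Fluorogenic 4-MU substrate hydrolysis, 80 uM substrate and 2 nM coffee bean alpha-galactosidase, pH 5.9 citrate buffer, 20 min at room temperature, then NaOH/glycine stop. Titration 0.7 nM–77 uM, normalized to no-enzyme and enzyme controls, AC50 via Hill equation.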

Assay [17] has as its target Muscarinic acetylcholine receptor M1 (Rattus norvegicus) (UniProt P08482). Put plainly: qHTS Assay for Antagonists of Acetylcholine Muscarinic M1 Receptor: Kinetic Measurement of Intracellular Calcium Response (AID 943).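 For activity change, negative = inhibition: Fluo-4 calcium signal as peak divided by basal fluorescence over 4 min.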 Note: nearly all actives have a fitted effect of over 75% in size. Note: potency is the fitted concentration of half-maximal effect. The essentials: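 Antagonism measured as reduction of carbachol-evoked (EC80, 100 nM final) calcium flux in rat M1-CHO cells after 10 min compound exposure. Fluo-4 signal read kinetically; ratio of maximal to basal fluorescence.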

Five compounds from PubChem BioAssay (NCATS) can be followed below.

“And” between values parts separate entries of the source, which are not always exact repeats. Equal entries are not always repeated. Values without a mark were called inactive. Inconclusive results are not listed. The source made the active and inactive calls. Unless noted, calls come from the whole dose curve; as a rule, active = well fitted curve in the direction sought with a large enough effect; inconclusive = small, poorly fitted or top-dose-only effect, or another doubt; inactive = no such curve, though single readings can be large; an effect the other way counts as inactive or inconclusive.

Chain of Cytochrome P450 1A2 (Homo sapiens) (P05177 whole entry, looked up): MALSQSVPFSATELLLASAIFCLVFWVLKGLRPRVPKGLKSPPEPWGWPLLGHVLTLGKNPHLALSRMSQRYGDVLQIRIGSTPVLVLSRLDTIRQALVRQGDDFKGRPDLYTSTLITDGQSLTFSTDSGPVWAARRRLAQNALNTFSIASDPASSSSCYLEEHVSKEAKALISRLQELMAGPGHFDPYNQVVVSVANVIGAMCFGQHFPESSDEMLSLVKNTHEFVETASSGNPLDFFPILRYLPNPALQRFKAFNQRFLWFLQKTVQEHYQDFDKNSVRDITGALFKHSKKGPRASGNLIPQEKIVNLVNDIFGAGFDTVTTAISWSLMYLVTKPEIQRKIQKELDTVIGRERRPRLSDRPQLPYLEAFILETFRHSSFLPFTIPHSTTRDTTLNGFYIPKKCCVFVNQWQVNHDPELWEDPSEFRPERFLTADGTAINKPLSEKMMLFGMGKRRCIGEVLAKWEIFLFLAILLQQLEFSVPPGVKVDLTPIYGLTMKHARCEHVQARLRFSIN
Chain of Guanine nucleotide-binding protein G(i) subunit alpha-1 (Homo sapiens) (P63096 whole entry, looked up): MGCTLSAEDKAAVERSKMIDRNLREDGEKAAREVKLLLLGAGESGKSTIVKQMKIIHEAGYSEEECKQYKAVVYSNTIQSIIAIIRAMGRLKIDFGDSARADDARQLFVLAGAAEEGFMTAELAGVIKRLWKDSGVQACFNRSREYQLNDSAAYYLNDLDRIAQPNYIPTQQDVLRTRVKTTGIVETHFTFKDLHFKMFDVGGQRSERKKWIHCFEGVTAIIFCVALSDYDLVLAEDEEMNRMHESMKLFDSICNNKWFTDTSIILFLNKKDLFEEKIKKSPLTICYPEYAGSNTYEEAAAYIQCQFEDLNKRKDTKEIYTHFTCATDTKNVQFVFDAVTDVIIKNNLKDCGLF
Chain of Pyruvate kinase PKM (Homo sapiens) (P14618 whole entry, looked up): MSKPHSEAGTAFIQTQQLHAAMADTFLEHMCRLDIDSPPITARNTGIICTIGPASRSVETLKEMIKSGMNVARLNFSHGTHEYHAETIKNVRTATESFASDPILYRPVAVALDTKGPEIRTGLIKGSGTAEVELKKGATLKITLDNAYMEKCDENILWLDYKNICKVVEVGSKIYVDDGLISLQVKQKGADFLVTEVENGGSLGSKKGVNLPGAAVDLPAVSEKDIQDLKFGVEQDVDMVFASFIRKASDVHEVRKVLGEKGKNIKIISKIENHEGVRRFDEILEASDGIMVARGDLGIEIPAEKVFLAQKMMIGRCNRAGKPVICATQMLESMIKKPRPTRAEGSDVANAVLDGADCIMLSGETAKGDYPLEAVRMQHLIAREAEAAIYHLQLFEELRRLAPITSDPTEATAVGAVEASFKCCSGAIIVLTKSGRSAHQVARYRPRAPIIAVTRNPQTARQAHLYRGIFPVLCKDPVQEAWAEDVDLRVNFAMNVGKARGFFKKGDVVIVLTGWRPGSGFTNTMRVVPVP
Chain of Glucocorticoid receptor (Homo sapiens) (P04150 whole entry, looked up, the tested form may be a part): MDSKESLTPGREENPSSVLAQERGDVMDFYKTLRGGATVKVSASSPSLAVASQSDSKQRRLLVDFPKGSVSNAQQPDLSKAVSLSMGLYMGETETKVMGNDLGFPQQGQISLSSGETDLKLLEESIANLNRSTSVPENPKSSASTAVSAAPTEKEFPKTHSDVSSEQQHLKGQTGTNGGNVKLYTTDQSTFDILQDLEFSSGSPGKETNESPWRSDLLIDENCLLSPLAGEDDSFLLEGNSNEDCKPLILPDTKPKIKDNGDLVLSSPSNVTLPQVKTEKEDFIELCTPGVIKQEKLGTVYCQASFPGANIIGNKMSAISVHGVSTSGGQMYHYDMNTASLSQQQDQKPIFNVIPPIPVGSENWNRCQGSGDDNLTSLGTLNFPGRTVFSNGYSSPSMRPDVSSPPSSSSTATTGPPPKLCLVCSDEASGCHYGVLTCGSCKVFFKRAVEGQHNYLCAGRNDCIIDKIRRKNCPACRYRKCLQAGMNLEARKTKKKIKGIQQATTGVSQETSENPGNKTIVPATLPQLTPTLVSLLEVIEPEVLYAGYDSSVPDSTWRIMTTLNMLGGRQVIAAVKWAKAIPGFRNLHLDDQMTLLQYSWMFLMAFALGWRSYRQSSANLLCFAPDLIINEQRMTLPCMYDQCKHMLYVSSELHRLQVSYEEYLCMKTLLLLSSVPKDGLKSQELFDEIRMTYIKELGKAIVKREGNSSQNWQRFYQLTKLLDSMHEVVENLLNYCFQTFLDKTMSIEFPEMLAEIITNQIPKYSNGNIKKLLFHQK
Chain of Pyruvate kinase (Leishmania mexicana) (Q27686 2-499 E452W): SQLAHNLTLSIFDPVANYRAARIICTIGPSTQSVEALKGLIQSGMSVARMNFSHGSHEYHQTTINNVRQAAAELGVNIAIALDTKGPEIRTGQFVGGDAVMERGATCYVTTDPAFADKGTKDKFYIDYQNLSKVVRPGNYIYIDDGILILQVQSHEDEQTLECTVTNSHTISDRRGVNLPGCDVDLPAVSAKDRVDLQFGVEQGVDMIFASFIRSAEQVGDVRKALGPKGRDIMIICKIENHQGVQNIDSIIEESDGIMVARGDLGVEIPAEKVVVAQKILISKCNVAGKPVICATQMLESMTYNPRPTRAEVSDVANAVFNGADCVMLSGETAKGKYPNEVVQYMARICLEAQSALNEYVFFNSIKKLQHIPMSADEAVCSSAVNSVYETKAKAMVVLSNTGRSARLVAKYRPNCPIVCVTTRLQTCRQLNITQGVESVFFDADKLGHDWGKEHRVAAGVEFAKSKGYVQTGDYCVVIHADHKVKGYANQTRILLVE
Chain of Alpha-galactosidase A (Homo sapiens) (P06280 whole entry, looked up): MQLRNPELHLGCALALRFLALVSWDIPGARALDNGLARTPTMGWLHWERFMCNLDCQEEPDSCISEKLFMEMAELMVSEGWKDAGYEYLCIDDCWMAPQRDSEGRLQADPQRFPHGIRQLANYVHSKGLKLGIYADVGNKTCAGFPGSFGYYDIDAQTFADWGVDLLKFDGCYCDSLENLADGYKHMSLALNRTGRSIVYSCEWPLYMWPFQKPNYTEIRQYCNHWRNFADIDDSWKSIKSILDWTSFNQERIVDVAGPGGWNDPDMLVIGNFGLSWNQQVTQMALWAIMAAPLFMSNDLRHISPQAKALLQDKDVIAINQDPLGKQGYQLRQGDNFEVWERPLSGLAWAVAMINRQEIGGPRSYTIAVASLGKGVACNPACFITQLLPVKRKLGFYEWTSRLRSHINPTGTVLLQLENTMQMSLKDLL
Chain of 3',5'-cyclic-AMP phosphodiesterase 4B (Homo sapiens) (Q07343 whole entry, looked up): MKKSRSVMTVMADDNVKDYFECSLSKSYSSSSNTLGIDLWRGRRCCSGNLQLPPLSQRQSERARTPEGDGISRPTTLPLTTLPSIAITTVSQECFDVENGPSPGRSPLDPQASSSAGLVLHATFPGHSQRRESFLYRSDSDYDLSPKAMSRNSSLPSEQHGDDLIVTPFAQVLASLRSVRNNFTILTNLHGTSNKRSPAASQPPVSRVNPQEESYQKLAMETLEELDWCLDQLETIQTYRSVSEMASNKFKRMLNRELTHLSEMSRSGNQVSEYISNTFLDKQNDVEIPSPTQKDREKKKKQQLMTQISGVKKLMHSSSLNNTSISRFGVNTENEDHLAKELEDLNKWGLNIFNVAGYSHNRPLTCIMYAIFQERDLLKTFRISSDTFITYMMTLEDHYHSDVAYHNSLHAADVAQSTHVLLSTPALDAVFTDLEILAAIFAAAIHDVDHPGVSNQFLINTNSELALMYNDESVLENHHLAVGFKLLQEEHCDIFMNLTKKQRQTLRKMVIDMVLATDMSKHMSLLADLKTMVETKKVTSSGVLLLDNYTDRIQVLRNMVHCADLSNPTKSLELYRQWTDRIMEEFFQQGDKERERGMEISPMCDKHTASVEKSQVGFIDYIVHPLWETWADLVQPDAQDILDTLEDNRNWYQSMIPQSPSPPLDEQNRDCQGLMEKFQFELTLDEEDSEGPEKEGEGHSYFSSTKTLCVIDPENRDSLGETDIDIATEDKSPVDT
Chain of Muscarinic acetylcholine receptor M1 (Rattus norvegicus) (P08482 whole entry, looked up): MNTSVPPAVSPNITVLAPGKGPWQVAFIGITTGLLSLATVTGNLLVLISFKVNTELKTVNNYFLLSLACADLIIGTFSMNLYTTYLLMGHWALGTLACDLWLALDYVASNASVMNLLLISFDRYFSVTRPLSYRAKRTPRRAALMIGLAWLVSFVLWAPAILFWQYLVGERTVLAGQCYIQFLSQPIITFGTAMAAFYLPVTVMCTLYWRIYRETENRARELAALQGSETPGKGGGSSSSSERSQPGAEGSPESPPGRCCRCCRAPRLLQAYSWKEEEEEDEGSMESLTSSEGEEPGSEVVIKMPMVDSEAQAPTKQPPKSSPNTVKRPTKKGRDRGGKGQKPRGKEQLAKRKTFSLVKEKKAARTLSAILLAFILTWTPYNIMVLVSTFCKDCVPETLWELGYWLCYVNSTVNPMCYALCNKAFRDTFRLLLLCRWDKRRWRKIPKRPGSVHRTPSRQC
Chain of Alpha-galactosidase (Coffea arabica) (Q42656 whole entry, looked up): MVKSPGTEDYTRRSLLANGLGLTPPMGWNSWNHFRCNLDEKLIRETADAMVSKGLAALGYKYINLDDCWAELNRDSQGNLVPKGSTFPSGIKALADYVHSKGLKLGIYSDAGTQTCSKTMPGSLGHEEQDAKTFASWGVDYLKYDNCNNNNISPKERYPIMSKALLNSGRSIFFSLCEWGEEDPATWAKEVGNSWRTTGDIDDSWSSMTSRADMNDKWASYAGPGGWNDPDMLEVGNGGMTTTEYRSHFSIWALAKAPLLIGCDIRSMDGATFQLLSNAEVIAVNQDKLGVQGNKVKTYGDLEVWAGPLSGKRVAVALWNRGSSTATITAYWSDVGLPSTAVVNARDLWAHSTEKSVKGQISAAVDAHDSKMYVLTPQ

For the compound `C[C@@]12CC[C@H]3[C@@H](CC[C@@H]4C[C@H](O)CC[C@]43C)[C@H]1CC[C@H]2O`, the activity change, negative = inhibition in assay [1] was -12.3% [at 38 µM]; in assay [3], 6.96% [at 38 µM]. In addition, the results for the Potency in [2], in [5] and in [6] were 15.8 µM (active), above 46 µM and above 46 µM, respectively. Further, in assay [4], the activity, negative = inhibition was 24.5% [at 38 µM]. Further, the Potency entry in [7] and in assay [11] was “inactive” in each case. Besides, the outcome in assay [8], in assay [9], in assay [10], in assay [12], in assay [13] and in assay [14] was inactive. In addition, the result in assay [15] and in [16] was inactive.

Consider `COc1cc(C[C@H](C)N)c(OC)cc1I`, for which the activity change, negative = inhibition in assay [1] is 8.22% [at 38 µM] and 4.79% [at 38 µM]; in assay [3], -22.6% [at 38 µM] and -16.3% [at 38 µM]. Further, the Potency in [2] was 6.31 µM (active) and 12.6 µM (active); in assay [5], above 46 µM; in assay [6] it was above 46 µM; in assay [17], 0.891 µM (active). For the same compound, the activity, negative = inhibition in assay [4] was -6.07% [at 38 µM]. Moreover, in assay [7], the Potency result is “inactive”. Moreover, the outcome in [8], in assay [9], in assay [10], in [12], in assay [13] and in assay [14] was inactive. The compound was called inactive in [15] and in assay [16].

For the compound `CSCC[C@@H](N)P(C)(=O)O`, the activity change, negative = inhibition in assay [1] is 10.2%; in [3], 2.01%; in [7] it was 0.585% [at 11.4 µM]. In assay [2], the Potency result was “inactive”. Moreover, the activity, negative = inhibition in assay [4] was 13.5%. Also, the Potency in [5] is above 46 µM; in assay [6] it was above 9.22 µM. In assay [8], the compound was called inactive.

As for `C[N+]1(C)C2CC(OC(=O)C(CO)c3ccccc3)CC1[C@@H]1O[C@H]21` (stereo not given in full), the activity change, negative = inhibition in [1] is -8.85% [at 38 µM] and -6.94% [at 38 µM]; in [3] it was -56.8% [at 38 µM] (active). Further, the Potency entry in assay [2] and in [7] was “inactive” throughout. Besides, the activity, negative = inhibition in assay [4] was 5.12% [at 38 µM] and -2.5% [at 38 µM]. Also, the Potency in [5] and in [6] was above 46 µM throughout. Moreover, the result in [9], in assay [10], in [12], in assay [13], in [14] and in assay [15] was inactive. Also, the call in [16] was inactive.

As for `N[C@H](CCl)C(=O)O`, the activity change, negative = inhibition was 0.76% [at 38 µM] in assay [1] and 14.9% [at 38 µM] in [3]. Also, the Potency result in assay [2], in assay [7] and in assay [17] was “inactive” in each case. The activity, negative = inhibition in assay [4] was -9.55% [at 38 µM]. The Potency in assay [5] and in assay [6] was above 46 µM in each case. Also, the result in assay [8], in assay [9], in assay [10], in [12], in [13] and in assay [14] was inactive. For the same compound, the call in assay [15] and in assay [16] was inactive.
